For 13 molecules, growth results are on record in PubChem BioAssay (NCI).

The panel holds about 83,000 compounds, 20% with a hit somewhere; the sample as a whole holds those more often.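 Assay: single dose, 48 h. Readout: percent growth (0 = no net growth; negative = cell death). Active: <10.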 Unmarked numbers belong to inactive results. The source made the active and inactive calls.

The test system of this test is MDA-MB-468 breast. Put plainly: NCI-60 one-dose screen, 48 h (100 = growth as untreated, 0 = no growth, -100 = all killed). Particulars: 10 µM unless noted.
`CC(C)c1ccc(NC(=O)Nc2ccc(NC(=O)CCCC(=O)NOCc3ccccc3)cc2)cc1`: the growth is 85%.

Consider `CCOC(=O)c1c(NC(=O)c2ccc(C(F)(F)F)cc2)sc2c(CN3CCN(C)CC3)c(O)ccc12`, for which the growth was -80.6% (active).

Consider `CCCn1c(=O)[nH]c(N)c([C@H]2c3ccccc3Oc3[nH]c(=O)n(CCC)c(=O)c32)c1=O`, for which the growth is 68.7%.

Turning to `FC1(F)CCN(Cc2c[nH]c3cc(Cl)ccc23)C[C@H]1CCc1ccccc1`, the growth was 9.33% (active).

Turning to `C[C@@H]1N=C(c2ccc3ccccc3c2)Nc2nc3ccccn3c2C1=O`, the growth was 50.5%.

For the molecule `CC1CCNC(C)C1` (stereo not drawn), the growth was 99.2%.

As for `COc1ccc(C2C(C#N)=C(N)Oc3c2sc2c(C)cccc32)cc1` (stereo not drawn), the growth is 8.47% (active).

With `COc1ccc(/C=C2\N=C3SC=C(N)N3C2=O)cc1`, the growth was -31.9% (active).

Consider `Cc1ccccc1/C=C/C(=O)c1cccc(OCCCCOc2cccc(C(=O)/C=C/c3ccccc3C)c2)c1`, for which the growth was 86.1%.

As to `C#C[C@]1(O)CC[C@H]2[C@@H]3CC=C4c5sc(Nc6cc(C)cc(C)c6)nc5CC[C@]4(C)[C@H]3CC[C@@]21C`, the growth is -11.3% (active).

For the molecule `CC(=O)n1cc(/C=C2\N=C(c3ccc(Cl)cc3)N(c3ccc(S(=O)(=O)Nc4nccs4)cc3)C2=O)c2ccccc21`, the growth is 96.1%.

As for `N#C/C(=C\c1ccc(-c2ccc(Br)cc2)o1)c1nc(-c2cccs2)cs1`, the growth is 6.37% (active).

On to `Cc1ccc(C2=NN(c3ccc(S(=O)(=O)NC(=O)NCc4ccccc4)cc3)C(c3ccc(N(C)C)cc3)C2)c(C)c1` (stereo not drawn), for which the growth was 49.4%.
